Assay results from the supplement of paper PMC6555819.

Experiments:
Experiment in all cases: PBM binding z-score (relative to random genomic background probes); higher = stronger binding; sequences stand for … in GC…GCGATTGACAGCGTAGAATGAAGG
[1] = tested on: FXR:RXRa (NR concentration 270 nM, RXRa partner concentration 90 nM)
Outline: (§1)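 Ligand-free nuclear receptor dimers were bound for 1 h to custom Agilent 4×180K protein-binding microarrays. Detection used antibodies against each partner (one per run). Binding z-scores rest on regression-normalized fluorescence, with random background probes as the reference.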

[2] = tested on: LXRa:RXRa (NR concentration 270 nM, RXRa partner concentration 90 nM)
Outline: as §1

[3] = tested on: LXRa homodimer (NR concentration 270 nM)
Outline: as §1

[4] = tested on: LXRb:RXRa (NR concentration 270 nM, RXRa partner concentration 90 nM)
Outline: as §1

[5] = tested on: LXRb homodimer (NR concentration 270 nM)
Outline: as §1

[6] = tested on: PPARa:RXRa (NR concentration 270 nM, RXRa partner concentration 90 nM)
Outline: as §1

[7] = tested on: PPARg:RXRa (NR concentration 180 nM, RXRa partner concentration 90 nM)
Outline: as §1

[8] = tested on: PPARg:RXRa 270nM:90nM, anti-RXR (NR concentration 270 nM, RXRa partner concentration 90 nM)
Outline: as §1

[9] = tested on: PPARg:RXRa 30nM:10nM, anti-RXR (NR concentration 30 nM, RXRa partner concentration 10 nM)
Outline: as §1

[10] = tested on: PPARg:RXRa 90nM:30nM, anti-RXR (NR concentration 90 nM, RXRa partner concentration 30 nM)
Outline: as §1

[11] = tested on: PPARg:RXRa DBDmut IVT, anti-RXR (DBD mutation: RXRa K156A/R161A, NR concentration 270 nM, RXRa partner concentration 90 nM)
Outline: as §1

[12] = tested on: PPARg:RXRa IVT, anti-PPARg (NR concentration 270 nM, RXRa partner concentration 90 nM)
Outline: as §1

[13] = tested on: PPARg DBDmut:RXRa IVT, anti-PPARg (DBD mutation: PPARg1 K132A/R137A, NR concentration 270 nM, RXRa partner concentration 90 nM)
Outline: as §1

[14] = tested on: PPARg DBDmut IVT, anti-PPARg (DBD mutation: PPARg1 K132A/R137A, NR concentration 270 nM)
Outline: as §1

[15] = tested on: PPARg homodimer (NR concentration 180 nM)
Outline: as §1

[16] = tested on: PXR:RXRa (NR concentration 270 nM, RXRa partner concentration 90 nM)
Outline: as §1

[17] = tested on: PXR homodimer (NR concentration 270 nM)
Outline: as §1

[18] = tested on: RARa:RXR (NR concentration 270 nM, RXRa partner concentration 90 nM)
Outline: as §1

[19] = tested on: RARa homodimer (NR concentration 270 nM)
Outline: as §1

[20] = tested on: RARb:RXRa (NR concentration 270 nM, RXRa partner concentration 90 nM)
Outline: as §1

Sequence	PBM binding z-score [1]	PBM binding z-score [2]	PBM binding z-score [3]	PBM binding z-score [4]	PBM binding z-score [5]	PBM binding z-score [6]	PBM binding z-score [7]	PBM binding z-score [8]	PBM binding z-score [9]	PBM binding z-score [10]	PBM binding z-score [11]	PBM binding z-score [12]	PBM binding z-score [13]	PBM binding z-score [14]	PBM binding z-score [15]	PBM binding z-score [16]	PBM binding z-score [17]	PBM binding z-score [18]	PBM binding z-score [19]	PBM binding z-score [20]
GAACCAAGGTGAATAGGTCGTTGATGAGTAGGCG	0.855	0.803	-0.0902	0.55	-0.922	2.46	1.74	1.97	0.275	1.25	1.81	2.56	-0.234	-0.27	0.411	0.765	-0.0642	1.68	-0.0573	1.95
CCTCACGGGTCACGAGGTTATAGCACGACGAGCG	6.54	4.19	0.232	3.64	-0.109	5.59	6.23	5.68	2.34	4.25	1.87	3.65	0.599	-0.0554	3.5	4.4	0.143	5.63	0.537	4.43
ACTATTAGTTGAAACGAGGGCAACCGATAGGTTG	1.41	0.609	0.126	0.482	0.184	1.14	0.901	0.84	0.292	0.528	0.662	1.73	1.09	0.692	0.274	2.71	0.569	1.38	0.873	1.27
TCGAGTAGGTTAGGGACATTCAGAATGGCGTCGA	0.438	-0.314	-0.491	-0.146	-0.828	0.561	0.371	0.659	1.18	0.799	1.85	1.17	-0.378	-1.4	0.27	-0.0606	-0.414	0.186	-0.0818	0.661
ACTAGCAGACCAAGTTTGGGTCACTCAAACAAAG	-0.0358	-0.0494	-0.696	0.808	-0.744	1.32	-0.0128	0.182	-0.186	0.531	-0.311	0.415	-0.191	-0.505	-0.222	0.6	-0.393	1.12	-0.119	0.992
CCTATCAGTTGACCATAAGGGCAACCGAAGCTCG	0.965	0.314	0.218	0.583	0.56	0.693	0.456	0.233	-0.0186	0.0779	-0.0435	0.067	-0.241	0.0861	1.5	0.754	0.186	1.14	0.698	1.6
ATATGTAGGTTACATCCGGGTGATTCAGGCTATG	0.452	4.47	0.517	1.64	0.268	3.54	5.24	4.39	1.74	3.56	6.76	7.32	2.76	2.26	1.49	0.723	0.414	0.999	0.428	1.05
ACTATTAGTTGACTTAGGGCAACAGATACGACGC	0.0788	0.0659	0.494	0.0147	0.162	-0.0178	0.94	0.32	0.494	0.163	0.146	0.696	1.18	1.49	0.262	0.159	0.123	0.356	0.66	0.851
CGAACGAGGGCATGAGTTGATACCAAATGCCGAT	0.819	0.53	-0.18	0.374	-0.612	1.57	1.61	1.67	0.555	0.997	2.76	2.32	-0.303	-0.419	0.59	0.723	0.347	0.695	-0.402	2.03
CTCGAAAGGTCGTGCTCAGGTGGGTATACCAAAC	5	3.41	0.337	3.41	0.396	4.5	2.17	3.18	0.828	1.96	0.456	1.65	0.375	0.179	1.84	3.14	0.555	3.84	0.327	3.9
TCTAGTTGGTCACGGATGTCACACACGACGGGTA	0.669	0.373	0.422	0.666	0.393	1.18	1.32	2.25	3.22	2.84	2.2	2.89	1.14	1.42	1.14	0.836	-0.124	0.724	0.648	1.88
CCTTACGGGTCAAGGTTATTGCACGGGTGGTACG	5.1	3.67	0.262	2.96	0.000433	4.77	4.52	4.63	2.03	3.46	2	3.61	-0.367	-0.115	2.22	3.62	0.512	4.2	0.978	4.12
ATAATGAGGTTAAGATCAGGGAAACAGAATACAT	2.39	2.59	0.379	2.15	0.727	3.79	3.01	2.48	1.48	2.19	3.08	3.32	1.83	1.92	1.15	1.31	0.654	2.22	0.709	2.22
CCGACTGGGGCATGGTTACCATAACGCACAGCCA	-0.978	-0.621	-0.461	-0.438	-1.07	0.0592	1.31	1.11	-0.195	0.273	2.18	2.5	-0.776	-0.933	-0.129	-0.696	-0.585	-0.433	-0.847	0.396
ATCTCTAGGTAAAGATAGTCCAGTGAATGCAAAT	0.226	0.368	-0.00685	-0.0224	0.398	-0.051	0.458	0.219	0.157	0.0539	2.01	1.66	1.44	0.736	0.414	-0.159	0.523	-0.259	0.93	-0.257
TTACGAAGGTGAAGGTCGTTGATCCCTCTGTAGA	2.35	1.9	-0.207	1.48	-0.709	2.66	2.48	3.86	2.7	3.16	1.43	2.62	0.0113	-0.332	0.462	1.58	-0.113	1.68	-0.46	2.23
CAAACTAGGTCACGAAAGGTCAAAGTCGAATGAC	7.74	8.37	7.89	7.46	2.8	6.76	10.7	8.68	7.48	8.74	8.54	9.04	3.28	2.22	5.79	7.14	2.95	7.8	3.54	5.84
GGAACGAGCGCAAGTTGATAGCAGAGTTTGATGG	-0.654	-0.851	-0.781	-1.08	-1.48	-0.641	0.166	-0.948	-0.778	-0.888	-0.621	-0.838	-2.04	-1.98	-1.77	-0.63	-0.349	-1.15	-1.13	-0.612
CCGACTGAGGCATAAGGTTACCATAAGCCAGCCC	0.414	2.01	-0.182	1.05	-1.08	1.18	0.973	1.31	-0.0351	0.852	0.216	-0.451	-0.747	-0.854	0.366	0.286	-0.308	1.03	0.101	0.876
GATACAGGGTCACGGCCAGAGTACGCGTATTGAT	7.54	5.1	-0.0336	4.33	-0.171	6.26	8.33	7.43	3.93	6.41	4.17	5.49	1.11	0.362	2.36	4.75	0.0972	6.41	0.744	4.89
CCTAGTTGGTCTGGAGGTCACACACCGGATATGA	3.79	4.06	3.63	3.51	0.759	4.17	2.1	3.14	0.849	2.61	0.138	2.42	-0.0171	0.512	3.95	4.72	1.81	5.16	2.41	3.59
CAAACTAGGTCAAGAGGTCACAGTCCGCTTCCCG	6.79	5.84	4.4	4.97	1.01	6.61	10.2	8.35	7.25	8.69	8.51	8.53	3.61	2.62	6.23	5.99	1.56	7.64	2.8	5.67
CCTACTGGGCCATCAGGTCATTGGTATCAACGTT	1.47	1.25	1.08	1.78	-0.424	2.91	2.98	3.68	1.17	2.79	4.05	5.2	-1.01	-0.269	1.09	1.67	0.395	2.04	-0.0401	2.25
CGTCCAAGGTCAGAGGTCAGTGAAGAGATGACGG	6.67	5.39	1.56	4.73	0.465	6.09	8.26	6.86	5.6	7.06	2.44	4.65	0.388	-0.499	3.51	5.72	1.13	7.11	0.938	5.55
ACTATTAGTTGAGACGATGGCAACCGATAGGTTG	-0.242	-0.267	0.0381	-0.527	0.0838	-0.263	0.598	-0.0569	0.0135	-0.0627	0.172	0.0295	0.79	1.06	0.664	-0.242	-0.102	-0.204	0.657	-0.199
ATATGTAGGTTATCGGGTCATTCGGTTTGCGCAT	3.2	3.11	1.78	2.85	1.02	4.68	6.96	5.9	3.48	6.13	7.54	7.29	1.79	2.8	2.29	3.5	5.62	3.42	1.12	2.45
TCTCGGAGGACACGACGGTCAGAGCTTTCCAGAG	0.205	0.0184	-0.415	-0.277	-1.16	0.197	-0.0353	0.515	1.6	1.3	1.2	0.00965	-1.14	-0.952	-0.596	-0.328	-0.626	-0.317	-0.599	1.91
CCGACTGGGGCTAGGTTACCATAACGCACAGCCA	-0.553	-0.225	-0.483	-0.184	-0.938	-0.107	0.784	0.0405	-0.564	-0.369	0.166	0.0447	-1.21	-1.97	-0.278	-0.509	-0.572	-0.318	-0.21	0.392
CCGACTGGGGCAGAAGGGTTACCATACCATCCGG	-0.34	-0.358	-0.422	-0.143	-0.958	0.847	1.13	1.14	-0.416	0.389	1.09	1.56	-0.531	-1.22	0.108	-0.0806	-0.804	0.392	-0.582	0.984
